Measurements published in PubChem BioAssay (NCATS).
Inconclusive results are not listed. Calls of active or inactive are those of the source. Unless noted, calls come from the whole dose curve; as a rule, active = well fitted curve in the direction sought with a large enough effect; inconclusive = small, poorly fitted or top-dose-only effect, or another doubt; inactive = no such curve, though single readings can be large; an effect the other way counts as inactive or inconclusive.

Experiments:
NIH3T3 = experiment: qHTS assay to identify novel small-molecules to repurpose for Merkel cell carcinoma treatment (AID 1296009); details: MCC and control cell lines, CellTiter-Glo viability, 72 h; at 44.8 µM (top of the series) unless noted; note: nearly all actives have a fitted effect of over 60% in size
Outline: (§1)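 Viability readout: ATP luminescence (CellTiter-Glo) after 72 hr drug exposure at 37 degree celsius. Dose-response format was 8 points for NPC and 11 points for MIPE; data normalized to in-plate controls.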

UISO = experiment: as above; details: MCC and control cell lines, CellTiter-Glo viability, 72 h; series mostly up to 46 µM
Outline: as §1

WaGa = experiment: as above; details: MCC and control cell lines, CellTiter-Glo viability, 72 h; series mostly up to 46 µM
Outline: as §1

C33A = experiment: Primary qHTS to identify gynecologic anti-cancer compounds using libraries of approved drugs and bioactive compounds (AID 1345084); details: Gynecologic cancer cell panel viability, ATPlite luminescence, 48 h; series mostly up to 57.5 µM; note: % is set by controls: 0 for no effect and ±100 for the full control effect; nearly all actives have a fitted effect of over 55% in size
Outline: (§2)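 Measured: luminescence after ATPlite addition (15 min, RT). Exposure: 48 h, 37 C, 5% CO2.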

CAOV3 = experiment: as above; details: Gynecologic cancer cell panel viability, ATPlite luminescence, 48 h; series mostly up to 57.5 µM
Outline: as §2

CASKI = experiment: as above; details: Gynecologic cancer cell panel viability, ATPlite luminescence, 48 h; series mostly up to 57.5 µM
Outline: as §2

Es-2 = experiment: as above; details: Gynecologic cancer cell panel viability, ATPlite luminescence, 48 h; series mostly up to 57.5 µM
Outline: as §2

HeLa = experiment: as above; details: Gynecologic cancer cell panel viability, ATPlite luminescence, 48 h; series mostly up to 57.5 µM
Outline: as §2

Hek293T = experiment: as above; details: Gynecologic cancer cell panel viability, ATPlite luminescence, 48 h, control line for the selectivity index; series mostly up to 57.5 µM
Outline: as §2

JEG-3 = experiment: as above; details: Gynecologic cancer cell panel viability, ATPlite luminescence, 48 h; series mostly up to 57.5 µM
Outline: as §2

OV90 = experiment: as above; details: Gynecologic cancer cell panel viability, ATPlite luminescence, 48 h; series mostly up to 57.5 µM
Outline: as §2

PA-1 = experiment: as above; details: Gynecologic cancer cell panel viability, ATPlite luminescence, 48 h; series mostly up to 57.5 µM
Outline: as §2

Tov-21-G = experiment: as above; details: Gynecologic cancer cell panel viability, ATPlite luminescence, 48 h; series mostly up to 57.5 µM
Outline: as §2

Tov112D = experiment: as above; details: Gynecologic cancer cell panel viability, ATPlite luminescence, 48 h; series mostly up to 57.5 µM
Outline: as §2

[1] = Drug repurposing screens with cells derived from glioblastoma tumor samples (AID 1345199); details: GBM patient neurospheres viability, ATP luminescence, 48 h; note: nearly all actives have a fitted effect of over 40% in size; note: potency is the fitted concentration of half-maximal effect; for activity, negative = cell killing: % is set by controls: 0 for no effect and ±100 for the full control effect
Outline: (§3)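 Primary testing used CD133+ neurospheres from four GBM patients, seven concentrations, 48 h exposure and ATP-based viability; confirmation added three slower-growing patient lines.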

astro = experiment: as above; details: viability, ATP luminescence, 48 h; series mostly up to 45.9 µM
Outline: as §3

[2] = molecular target: Nuclear receptor subfamily 1 group I member 2 (Rattus norvegicus) (UniProt Q9R1A7); experiment: qHTS assay for small molecule activators of the rat pregnane X receptor (rPXR) signaling pathway (AID 651751; call rule not given here; note: 0% is about no effect); details: rPXR reporter cells, luciferase (One-Glo), 24 h
[3] = qHTS assay for small molecule activators of the human pregnane X receptor (PXR) signaling pathway (AID 720659; call rule not given here; note: 0% is about no effect)
SKOV3 = experiment: Primary qHTS to identify gynecologic anti-cancer compounds using libraries of approved drugs and bioactive compounds (AID 1345084); details: Gynecologic cancer cell panel viability, ATPlite luminescence, 48 h; series mostly up to 57.5 µM; note: % is set by controls: 0 for no effect and ±100 for the full control effect; nearly all actives have a fitted effect of over 55% in size
Outline: as §2

[4] = at 45.9 µM (top of the series), tumour line B
[5] = at 45.9 µM (top of the series), tumour line D
[6] = at 46.1 µM (top of the series), tumour line C

Nuclear receptor subfamily 1 group I member 2 (Rattus norvegicus), sequence (Q9R1A7 whole entry, looked up): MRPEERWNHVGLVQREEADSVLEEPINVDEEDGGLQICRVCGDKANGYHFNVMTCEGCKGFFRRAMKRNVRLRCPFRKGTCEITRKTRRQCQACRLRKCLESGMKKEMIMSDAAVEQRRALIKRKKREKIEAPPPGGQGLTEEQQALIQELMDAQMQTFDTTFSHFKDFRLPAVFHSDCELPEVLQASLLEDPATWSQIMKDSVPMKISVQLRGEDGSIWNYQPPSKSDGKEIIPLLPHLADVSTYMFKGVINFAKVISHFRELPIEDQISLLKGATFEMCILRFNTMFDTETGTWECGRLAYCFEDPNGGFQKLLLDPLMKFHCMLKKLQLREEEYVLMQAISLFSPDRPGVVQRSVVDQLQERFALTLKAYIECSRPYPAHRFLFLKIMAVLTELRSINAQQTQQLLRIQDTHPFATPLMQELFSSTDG

CC[C@]12CCCN3CCc4c(n(c5ccccc45)[C@@](O)(C(=O)OC)C1)[C@@H]32
inactive: outcome (NIH3T3) | outcome (UISO) | outcome (WaGa) | outcome (C33A) | outcome (CAOV3) | outcome (CASKI) | outcome (Es-2) | outcome (HeLa) | outcome (Hek293T) | outcome (JEG-3) | Potency (OV90) | outcome (PA-1) | outcome (Tov-21-G) | outcome (Tov112D) | activity, negative = cell killing [1, 4] -12.1% | activity, negative = cell killing [1, 5] 5.83% | activity, negative = cell killing [1, 6] -21.5% | outcome (astro)
active: Potency ([1]; tumour line A) 17.8 µM

Cc1c(NC(C)C)c(=O)n(-c2ccccc2)n1C
inactive: outcome (NIH3T3) | outcome (UISO) | outcome (WaGa) | outcome (C33A) | outcome (CASKI) | outcome (Es-2) | outcome (HeLa) | outcome (Hek293T) | outcome (JEG-3) | Potency (OV90) | outcome (PA-1) | outcome (Tov-21-G) | outcome (Tov112D) | activity, negative = cell killing [1, 4] 0.947% | activity, negative = cell killing [1, 5] -9.1% | activity, negative = cell killing [1, 6] -2.3% | outcome (astro)

Cc1cc(=O)[nH]c(=S)[nH]1
inactive: outcome (NIH3T3) | outcome (UISO) | outcome (WaGa) | outcome (C33A) | outcome (CAOV3) | outcome (CASKI) | outcome (Es-2) | outcome (HeLa) | outcome (Hek293T) | outcome (JEG-3) | Potency (OV90) | outcome (PA-1) | outcome (Tov-21-G) | outcome (Tov112D) | activity, negative = cell killing [1, 4] -11.2% | activity, negative = cell killing [1, 5] 2.62% | activity, negative = cell killing [1, 6] -26.3% | outcome (astro) | max response [2] -6.87% | outcome [3]

CCOC(=O)OC(C)OC(=O)[C@@H]1N2C(=O)[C@@H](NC(=O)[C@H](N)c3ccccc3)[C@H]2SC1(C)C (stereo partly specified)
inactive: outcome (NIH3T3) | outcome (UISO) | outcome (WaGa) | outcome (C33A) | outcome (CAOV3) | outcome (CASKI) | outcome (Es-2) | outcome (HeLa) | outcome (Hek293T) | outcome (JEG-3) | Potency (OV90) | outcome (PA-1) | outcome (SKOV3) | outcome (Tov-21-G) | outcome (Tov112D) | activity, negative = cell killing ([1]; at 20 µM (top of the series), tumour line C) 7.44% | activity, negative = cell killing ([1]; at 21.2 µM (top of the series), tumour line B) -8.91% | activity, negative = cell killing ([1]; at 21.2 µM (top of the series), tumour line D) -1.55% | outcome (astro)

C[N+](C)(C)CC(O)CC(=O)[O-] (stereo unspecified)
inactive: outcome (NIH3T3) | outcome (UISO) | outcome (WaGa) | outcome (C33A) | outcome (CASKI) | outcome (Es-2) | outcome (HeLa) | outcome (Hek293T) | outcome (JEG-3) | Potency (OV90) | outcome (PA-1) | outcome (SKOV3) | outcome (Tov-21-G) | outcome (Tov112D) | activity, negative = cell killing [1, 4] -2.63% | activity, negative = cell killing [1, 5] -13.3% | activity, negative = cell killing [1, 6] -12.8% | outcome (astro)

Nc1ncnc(Nc2ccccc2)n1
inactive: outcome (NIH3T3) | outcome (UISO) | outcome (WaGa) | outcome (C33A) | outcome (CAOV3) | outcome (CASKI) | outcome (Es-2) | outcome (HeLa) | outcome (Hek293T) | outcome (JEG-3) | outcome (PA-1) | outcome (SKOV3) | outcome (Tov-21-G) | outcome (Tov112D) | activity, negative = cell killing [1, 4] -14.8% | activity, negative = cell killing [1, 5] -23.1% | activity, negative = cell killing [1, 6] -21.6% | outcome (astro)
